# Measurements: PubChem BioAssay (NCI)
# Where “and” joins values, the source holds several entries; their conditions need not be identical. Equal entries are not always repeated. This is part of a sample that, as a whole, favours compounds with a hit. Of some 79,000 tested, about 15% had one in any assay. Some compounds were tested as several samples or in several runs, with calls that do not always agree. Calls of active or inactive are those of the source. Cut-off read from the data, not from the text of the source: active = growth inhibition above about 70%; inactive = the rest.
# Assays:
# [1] = NCI Yeast Anticancer Drug Screen. Data for the rad52 strain (AID 147);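 note: 0% = growth of vehicle-treated control cultures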; conditions: S. cerevisiae rad52 mutant growth inhibition, stronger effect = higher value
# Summary of the method: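 Yeast strain carrying a DNA damage repair alteration was exposed to test compounds. Growth inhibition was measured relative to vehicle-treated controls.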
# [2] = NCI Yeast Anticancer Drug Screen. Data for the wt1 strain (AID 149);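 note: 0% = growth of vehicle-treated wt1 cultures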; conditions: S. cerevisiae wt1 strain (SPY 50644) growth inhibition, stronger effect = higher value
# Summary of the method: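 Using yeast strain wt1, compound-induced growth inhibition was determined against vehicle-treated cultures.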
# [3] = NCI Yeast Anticancer Drug Screen. Data for the rad50EPP+ strain (AID 151);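 note: 0% = growth of vehicle-treated control cultures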; conditions: S. cerevisiae rad50 mutant strain, stronger effect = higher value
# Summary of the method: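 Yeast strain carrying rad50 alteration (rad50EPP+) exposed to compounds; growth inhibition measured relative to vehicle-treated controls.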
# [4] = NCI Yeast Anticancer Drug Screen. Data for the mgt1 strain (AID 153); conditions: S. cerevisiae mgt1 mutant growth inhibition, stronger effect = higher value
# Summary of the method: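 Yeast mgt1 strain (DNA repair/cell-cycle alteration panel) exposed to compounds; growth inhibition measured relative to vehicle-treated controls.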
# [5] = NCI Yeast Anticancer Drug Screen. Data for the rad50 strain (AID 155);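 note: 0% = growth of vehicle-only cultures of the same strain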; conditions: S. cerevisiae rad50 strain growth inhibition, stronger effect = higher value
# Summary of the method: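 Relative growth inhibition (compound vs vehicle) was measured in yeast with a defined repair-gene alteration.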
# [6] = NCI Yeast Anticancer Drug Screen. Data for the mec2-1 strain (AID 157); conditions: S. cerevisiae mec2-1 strain, stronger effect = higher value
# Summary of the method: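 mec2-1 yeast strain, carrying an alteration in DNA damage repair or cell cycle control, was exposed to compounds; growth inhibition was measured relative to vehicle-treated controls.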
# [7] = NCI Yeast Anticancer Drug Screen. Data for the rad14 strain (AID 159);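 note: 0% = growth of vehicle-treated control cultures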; conditions: S. cerevisiae rad14 strain growth inhibition, stronger effect = higher value
# Summary of the method: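 Screen for anticancer potential: a yeast strain altered in DNA damage repair is grown with compound, and reduced growth is quantified against vehicle controls.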
# [8] = NCI Yeast Anticancer Drug Screen. Data for the sgs1 mgt1 strain (AID 161);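 note: 0% = growth of cultures given vehicle only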; conditions: S. cerevisiae sgs1 mgt1 strain, stronger effect = higher value
# Summary of the method: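 Percent growth inhibition was derived by comparing compound-exposed mutant yeast with vehicle-exposed cultures. The strain carries alterations in DNA damage repair.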
# [9] = NCI Yeast Anticancer Drug Screen. Data for the CLN2oe strain (AID 163);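 note: 0% = growth of vehicle-only control cultures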; conditions: S. cerevisiae CLN2oe strain, stronger effect = higher value
# Summary of the method: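 Yeast cells carrying a defined cell-cycle control alteration were exposed to test compounds. Growth inhibition was scored against vehicle-treated control cultures.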
# [10] = NCI Yeast Anticancer Drug Screen. Data for the bub3 strain (AID 167); conditions: S. cerevisiae bub3 mutant strain, stronger effect = higher value
# Summary of the method: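 Screening used yeast with an engineered genetic alteration affecting cell cycle control. Compound-exposed cultures were compared with vehicle cultures, and reduced growth was taken as inhibition.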
# [11] = NCI Yeast Anticancer Drug Screen. Data for the wt2 strain (AID 169);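 note: 0% = growth of vehicle-treated yeast cultures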; conditions: S. cerevisiae wt2 strain growth inhibition, stronger effect = higher value
# Summary of the method: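 Yeast cells were exposed to test compounds, and growth inhibition was measured relative to vehicle-treated controls.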
# [12] = NCI Yeast Anticancer Drug Screen. Data for the mlh1 strain (AID 171);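 note: 0% = growth of vehicle-treated control cultures of the same strain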; conditions: S. cerevisiae mlh1 strain growth inhibition, stronger effect = higher value
# Summary of the method: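 Yeast carrying a defined genetic alteration in DNA damage repair or cell cycle control were exposed to test compounds. Growth inhibition was measured relative to vehicle-treated controls.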
# [13] = NCI Yeast Anticancer Drug Screen. Data for the sgs1 strain (AID 173);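 note: 0% = growth of vehicle-only control cultures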; conditions: S. cerevisiae sgs1 mutant, stronger effect = higher value
# Summary of the method: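 Yeast mutant strains carrying defined defects in DNA damage repair or cell cycle control were exposed to test compounds. Growth inhibition was scored against vehicle-treated controls.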
# [14] = NCI Yeast Anticancer Drug Screen. Data for the mlh1 rad18 strain (AID 175); conditions: S. cerevisiae mlh1 rad18 strain growth inhibition, stronger effect = higher value
# Summary of the method: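 Growth inhibition of the yeast strain was measured after compound exposure and expressed relative to vehicle-treated controls. The strain carries defined defects in DNA damage repair.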
# [15] = NCI Yeast Anticancer Drug Screen. Data for the rad18 strain (AID 177); conditions: S. cerevisiae rad18 mutant growth inhibition, stronger effect = higher value
# Summary of the method: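 Yeast carrying a defined DNA damage repair alteration were exposed to compounds. Growth inhibition was expressed relative to vehicle-treated controls.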
# [16] = NCI Yeast Anticancer Drug Screen. Data for the cln2 rad14 strain (AID 165);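 note: 0% = growth equal to vehicle treated cultures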; conditions: S. cerevisiae cln2 rad14 strain, stronger effect = higher value
# Summary of the method: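 Yeast carrying cln2 and rad14 alterations (cell cycle control and DNA damage repair) were exposed to compounds. Growth inhibition was measured against vehicle-treated controls.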
# [17] = at 5.0 µM (retest, dose inferred, filed as 0.5)
# [18] = at 50.0 µM (retest, dose inferred, filed as 5.0)
structure (smiles),measurement,setting,value
Cc1cc(N=C2C=CC(=[N+](C)C)C=C2)c(N)cc1N,growth inhibition,[1]; at 1.2 µM,-7% (inactive)
same,growth inhibition,[1]; at 3.7 µM,-9% (inactive)
same,growth inhibition,[1]; at 11.0 µM,15% (inactive)
same,growth inhibition,[1]; at 33.0 µM,45% (inactive)
same,growth inhibition,[1]; at 100.0 µM,72% (active)
same,growth inhibition,[2]; at 1.2 µM,12% (inactive)
same,growth inhibition,[2]; at 3.7 µM,15% (inactive)
same,growth inhibition,[2]; at 11.0 µM,23% (inactive)
same,growth inhibition,[2]; at 33.0 µM,52% (inactive)
same,growth inhibition,[2]; at 100.0 µM,75% (active)
same,growth inhibition,[3]; at 1.2 µM,-8% (inactive)
same,growth inhibition,[3]; at 3.7 µM,-6% (inactive)
same,growth inhibition,[3]; at 11.0 µM,-5% (inactive)
same,growth inhibition,[3]; at 33.0 µM,9% (inactive)
same,growth inhibition,[3]; at 100.0 µM,47% (inactive)
same,growth inhibition,[4]; at 1.2 µM,4% (inactive)
same,growth inhibition,[4]; at 3.7 µM,15% (inactive)
same,growth inhibition,[4]; at 11.0 µM,28% (inactive)
same,growth inhibition,[4]; at 33.0 µM,52% (inactive)
same,growth inhibition,[4]; at 100.0 µM,75% (active)
same,growth inhibition,[5]; at 1.2 µM,-2% (inactive)
same,growth inhibition,[5]; at 3.7 µM,1% (inactive)
same,growth inhibition,[5]; [17],54% (inactive)
same,growth inhibition,[5]; at 11.0 µM,15% (inactive)
same,growth inhibition,[5]; at 33.0 µM,52% (inactive)
same,growth inhibition,[5]; [18],61% (inactive)
same,growth inhibition,[5]; at 50.0 µM,46.4% (inactive)
same,growth inhibition,[5]; at 100.0 µM,71% (active)
same,growth inhibition,[6]; at 1.2 µM,-16% (inactive)
same,growth inhibition,[6]; at 3.7 µM,-13% (inactive)
same,growth inhibition,[6]; [17],50% (inactive)
same,growth inhibition,[6]; at 11.0 µM,-3% (inactive)
same,growth inhibition,[6]; at 33.0 µM,23% (inactive)
same,growth inhibition,[6]; [18],70% (active)
same,growth inhibition,[6]; at 50.0 µM,45.3% (inactive)
same,growth inhibition,[6]; at 100.0 µM,59% (inactive)
same,growth inhibition,[7]; at 1.2 µM,-20% (inactive)
same,growth inhibition,[7]; at 3.7 µM,-19% (inactive)
same,growth inhibition,[7]; at 11.0 µM,8% (inactive)
same,growth inhibition,[7]; at 33.0 µM,46% (inactive)
same,growth inhibition,[7]; at 100.0 µM,70% (active)
same,growth inhibition,[8]; [17],-18% (inactive)
same,growth inhibition,[8]; [18],65% (inactive)
same,growth inhibition,[8]; at 50.0 µM,63.8% (inactive)
same,growth inhibition,[9]; at 1.2 µM,35% (inactive)
same,growth inhibition,[9]; at 3.7 µM,35% (inactive)
same,growth inhibition,[9]; at 11.0 µM,32% (inactive)
same,growth inhibition,[9]; at 33.0 µM,28% (inactive)
same,growth inhibition,[9]; at 100.0 µM,67% (inactive)
same,growth inhibition,[10]; at 1.2 µM,4% (inactive)
same,growth inhibition,[10]; at 3.7 µM,7% (inactive)
same,growth inhibition,[10]; [17],31% (inactive)
same,growth inhibition,[10]; at 11.0 µM,34% (inactive)
same,growth inhibition,[10]; at 33.0 µM,54% (inactive)
same,growth inhibition,[10]; [18],21% (inactive)
same,growth inhibition,[10]; at 50.0 µM,62.6% (inactive)
same,growth inhibition,[10]; at 100.0 µM,75% (active)
same,growth inhibition,[11]; at 1.2 µM,-9% (inactive)
same,growth inhibition,[11]; at 3.7 µM,22% (inactive)
same,growth inhibition,[11]; at 11.0 µM,-15% (inactive)
same,growth inhibition,[11]; at 33.0 µM,22% (inactive)
same,growth inhibition,[11]; at 100.0 µM,62% (inactive)
same,growth inhibition,[12]; at 1.2 µM,1% (inactive)
same,growth inhibition,[12]; at 3.7 µM,2% (inactive)
same,growth inhibition,[12]; at 11.0 µM,-2% (inactive)
same,growth inhibition,[12]; at 33.0 µM,31% (inactive)
same,growth inhibition,[12]; at 100.0 µM,61% (inactive)
same,growth inhibition,[13]; at 1.2 µM,-27% (inactive)
same,growth inhibition,[13]; at 3.7 µM,-25% (inactive)
same,growth inhibition,[13]; at 11.0 µM,1% (inactive)
same,growth inhibition,[13]; at 33.0 µM,33% (inactive)
same,growth inhibition,[13]; at 100.0 µM,61% (inactive)
same,growth inhibition,[14]; [17],28% (inactive)
same,growth inhibition,[14]; [18],56% (inactive)
same,growth inhibition,[14]; at 50.0 µM,53.5% (inactive)
same,growth inhibition,[15]; at 1.2 µM,-2% (inactive)
same,growth inhibition,[15]; at 3.7 µM,-4% (inactive)
same,growth inhibition,[15]; at 11.0 µM,7% (inactive)
same,growth inhibition,[15]; at 33.0 µM,21% (inactive)
same,growth inhibition,[15]; at 100.0 µM,61% (inactive)
CC(C)c1cccc(O)c(=O)c1,growth inhibition,[1]; at 1.2 µM,2% (inactive)
same,growth inhibition,[1]; at 3.7 µM,-3% (inactive)
same,growth inhibition,[1]; at 11.0 µM,0% (inactive)
same,growth inhibition,[1]; at 33.0 µM,18% (inactive)
same,growth inhibition,[1]; at 100.0 µM,99% (active)
same,growth inhibition,[2]; at 1.2 µM,-1% (inactive)
same,growth inhibition,[2]; at 3.7 µM,-1% (inactive)
same,growth inhibition,[2]; at 11.0 µM,-1% (inactive)
same,growth inhibition,[2]; at 33.0 µM,38% (inactive)
same,growth inhibition,[2]; at 100.0 µM,98% (active)
same,growth inhibition,[3]; at 1.2 µM,5% (inactive)
same,growth inhibition,[3]; at 3.7 µM,8% (inactive)
same,growth inhibition,[3]; at 11.0 µM,-20% (inactive)
same,growth inhibition,[3]; at 33.0 µM,13% (inactive)
same,growth inhibition,[3]; at 100.0 µM,98% (active)
same,growth inhibition,[5]; at 1.2 µM,-7% (inactive)
same,growth inhibition,[5]; at 3.7 µM,-9% (inactive)
same,growth inhibition,[5]; [17],-1% (inactive) and 2% (inactive)
same,growth inhibition,[5]; at 11.0 µM,-8% (inactive)
same,growth inhibition,[5]; at 33.0 µM,27% (inactive)
same,growth inhibition,[5]; [18],52% (inactive) and 99% (active)
same,growth inhibition,[5]; at 50.0 µM,98.5% (active) and 92.5% (active)
same,growth inhibition,[5]; at 100.0 µM,98% (active)
same,growth inhibition,[6]; at 1.2 µM,-1% (inactive)
same,growth inhibition,[6]; at 3.7 µM,2% (inactive)
same,growth inhibition,[6]; [17],-43% (inactive) and 0% (inactive)
same,growth inhibition,[6]; at 11.0 µM,6% (inactive)
same,growth inhibition,[6]; at 33.0 µM,47% (inactive)
same,growth inhibition,[6]; [18],47% (inactive) and 100% (active)
same,growth inhibition,[6]; at 50.0 µM,99% (active) and 94.2% (active)
same,growth inhibition,[6]; at 100.0 µM,98% (active)
same,growth inhibition,[7]; at 1.2 µM,6% (inactive)
same,growth inhibition,[7]; at 3.7 µM,4% (inactive)
same,growth inhibition,[7]; at 11.0 µM,9% (inactive)
same,growth inhibition,[7]; at 33.0 µM,74% (active)
same,growth inhibition,[7]; at 100.0 µM,99% (active)
same,growth inhibition,[8]; [17],-2% (inactive) and 9% (inactive)
same,growth inhibition,[8]; [18],36% (inactive) and 99% (active)
same,growth inhibition,[8]; at 50.0 µM,93.9% (active) and 93.2% (active)
same,growth inhibition,[9]; at 1.2 µM,3% (inactive)
same,growth inhibition,[9]; at 3.7 µM,4% (inactive)
same,growth inhibition,[9]; at 11.0 µM,2% (inactive)
same,growth inhibition,[9]; at 33.0 µM,25% (inactive)
same,growth inhibition,[9]; at 100.0 µM,98% (active)
same,growth inhibition,[16]; [17],-4% (inactive) and 4% (inactive)
same,growth inhibition,[16]; [18],12% (inactive) and 99% (active)
same,growth inhibition,[16]; at 50.0 µM,96.3% (active) and 89.7% (active)
same,growth inhibition,[10]; at 1.2 µM,5% (inactive)
same,growth inhibition,[10]; at 3.7 µM,-2% (inactive)
same,growth inhibition,[10]; [17],-7% (inactive) and 0% (inactive)
same,growth inhibition,[10]; at 11.0 µM,-4% (inactive)
same,growth inhibition,[10]; at 33.0 µM,13% (inactive)
same,growth inhibition,[10]; [18],18% (inactive) and 99% (active)
same,growth inhibition,[10]; at 50.0 µM,99.3% (active) and 93.2% (active)
same,growth inhibition,[10]; at 100.0 µM,98% (active)
same,growth inhibition,[11]; at 1.2 µM,9% (inactive)
same,growth inhibition,[11]; at 3.7 µM,14% (inactive)
same,growth inhibition,[11]; at 11.0 µM,13% (inactive)
same,growth inhibition,[11]; at 33.0 µM,70% (active)
same,growth inhibition,[11]; at 100.0 µM,99% (active)
